The source of these data is PubChem BioAssay (NCATS).

SMILES strings stand for the structures. The list shows a part of the results. Entries that show only a call come without a potency. Inconclusive results are not listed. Calls of active or inactive are those of the source. Calls follow the shape of the dose curve; as a rule, active = well fitted inhibition curve with a large enough effect; inconclusive = small, poorly fitted or top-dose-only effect; inactive = flat fitted curve, though single readings scatter.
Potency is read from the fitted curve at half-maximal effect.

In this assay the test system is NanoLuc luciferase (engineered Oplophorus gracilirostris luciferase). Put plainly: Biochemical NLuc saturation counterscreen for small molecule modulators of PMP22 gene expression - Nano-Glo assay (AID 1508638). The conditions noted are these: Secreted NLuc enzyme (filtered S16 cell medium), Nano-Glo luminescence; series mostly up to 57.5 µM. The text has this:
Assay Provider: Jim Inglese Ph.D. National Center for Advancing Translational Science, National Institutes of Health, Rockville, MD CMT is a heterogeneous group of neurological disorders that affect approximately 1 in 2,500 people. In particular, the most common form of CMT, CMT1A is genetically linked to the duplication of the PMP22 gene which leads to Schwann cell overexpression, thus manifesting itself as a typical case of dose-sensitive diseases. To identify small molecule compounds that can mediate the expression of PMP22 we developed a phenotypic assay screening strategy by utilizing genome editing techniques to construct Schwann cell lines containing novel reporter technology to monitor the transcriptional or translational regulation of PMP22. For high sensitivity we use a bioluminescent reporter system embedded in the 3' UTR of the PMP22 gene (S16(c9) Pmp22-F2sN) to identify compounds that inhibit gene expression. […] We can further discriminate the effect of all transcriptionally active molecules on PMP22 translation or stability with an assay that incorporates a short NLuc peptide (HiBiT) at the C-terminus of expressed PMP22 (S16(f8) PMP22-HiBiT) allowing alpha complementation and luminescence detection of membrane-associated PMP22 protein. These assays were screened against the NCATS Sytravon Library Collection. Miniaturization of these assays to 1536-well plate format for quantitative high throughput screening (qHTS) yielded rich data sets immediately from the qHTS assay (S16(c9) Pmp22-F2sN), when compared with data from a cell viability assay (Cell TiterGlo) to identify compounds that decreased the output signals through cellular toxicity to streamline the selection process of actives for subsequent characterization using the HiBiT assay (S16(f8) PMP22-HiBiT).
Biochemical Promega Nano-Glo solution NLuc assay PROTOCOL TABLE (format as described by Inglese J, Shamu CE and Guy RK. 2007) SEQUENCE No. (e.g., 1, 2, 3, etc.); PARAMETER (e.g., Cells, Incubation, Reagent, etc.); VALUE and DESCRIPTION. 1. Reagent. Add 2 uL substrate per well into Greiner 1536-well white/solid bottom high base, medium binding plates. 2. Compounds. Library compounds and controls added at 23nL per well, transferred by Pin Tool. 3. Incubation. Incubate plates 5 min at ambient temperature. 4. Reagent. Add 2uL NLuc enzyme solution per well of Greiner 1536-well plates. 5. Incubation. Incubate plates at room temperature for 10 min., protect from light. 6. Detector. FLuc luminescence measured using CCD-based camera (Viewlux). NOTES (numbers refer to Sequence numbers above; values are from representative experiments) 1. Freshly prepared Nano-Glo Luciferase Assay System reagent per Promega instructions, product N1120, and filtered through […]. 4. Enzyme was obtained by filtering media of S16 cells expressing secreted NLuc (Inglese et al. 2014) grown to 80-90% confluency in DMEM High Glucose, No Phenol Red media + 10% heat inactivated FBS + 1% Pen/Strep supplemented media6. Luminescence Read (Fluc): Clear filter; Exposure = 10 sec, Gain = High, Speed = Slow, Binning = 2X 6. Luminescence Read (Nluc): Clear filter; Exposure = 1 sec, Gain = High, Speed = Slow, Binning = 2X REFERENCES: 1. Inglese J, Shamu CE and Guy RK, Reporting data from high throughput screening of small molecule libraries, Nature Chemical Biology, 2007, 3(8): 438-441. doi.org/10.1038/nchembio0807-438 2. Yasgar A, Shinn P, Jadhav A, Auld DS, Michael S, Zheng W, Austin CP, Inglese J and Simeonov A, Compound Management for Quantitative High-Throughput Screening. J. Assoc. Lab. Auto., 2008, 13: 79-89. doi: 10.1016/j.jala.2007.12.004 3. Inglese, J., Dranchak, P., Moran, J. J., Jang, S. W., Srinivasan, R., Santiago, Y., Zhang, L., Guha, R., Martinez, N., MacArthur, R., Cost, G. J., and Svaren, J. (2014) Genome editing-enabled HTS assays expand drug target pathways for Charcot-Marie-tooth disease, ACS Chem Biol 9, 2594-2602.
In general terms: A counterscreen serves to expose hits that act by an unwanted route or on another target.
For the compound `CCCCOc1ccc(CN2C(=O)C(=O)c3cc(Br)cc(C)c32)cc1OC`, the Potency result is “inactive”.
The result for `CCOC(=O)c1ccc(NC(=O)CSc2nc3c([nH]c4ccccc43)c(=O)n2C)cc1` reads “inactive”; that for `CC(=O)N1CCCc2cc(S(=O)(=O)N3CCCC(C(=O)N4CCN(c5cccc(Cl)c5)CC4)C3)ccc21` (stereo not given), “inactive”; that for `Cc1cc(OCC(=O)NCC2(N(C)C)CCCCC2)cc(C)c1Cl`, “inactive”.
Under `O=C(c1ccc2c(c1)N(Cc1ccc(F)cc1)C(=O)c1ccccc1S2(=O)=O)N1CCN(c2ccccn2)CC1` stands 3.43 µM (active).
Under `CCOc1ccc(NC(=O)c2c(NC(=O)Cc3ccccc3)sc3c2CCC(C)C3)cc1` (stereo not given) stands “inactive”; under `Cc1ccc(OCCSc2nc3ccc(NC(=O)COc4ccc(C)cc4)cc3s2)cc1`, “inactive”; under `CCC1=Nc2cc(C(=O)NCCCOC(C)C)ccc2Sc2ccc(C)cc21`, “inactive”.
Regarding `COc1ccc(CCNC(=O)c2cc(=O)c3c(C)cc(C)cc3o2)cc1OC`, the Potency is 0.343 µM (active).
For `CCc1ccc(C2CC(=O)c3c([nH]c(C(=O)OCc4ccc(C)cc4)c3C)C2)cc1` (stereo not given), the Potency entry is “inactive”.
Turning to `COc1ccc(-c2onc(C)c2C)cc1S(=O)(=O)NCC1CCN(Cc2cccc(F)c2)CC1`, the Potency entry is “inactive”.
The result for `CCC1CCCCN1CCCNC(=O)c1cc2c(Cl)nc3ccccc3c2s1` (stereo not given) reads “inactive”; that for `CCCS(=O)(=O)c1ncc(Cl)c(C(=O)Nc2scc(-c3ccccc3)c2C(=O)OCC)n1`, “inactive”; that for `Cc1ccc(C)n1-c1nnc(N2CCC(C(=O)NCc3ccccc3Cl)CC2)s1`, “inactive”.
For `CCOC(=O)c1c(C)[nH]c(CCC(=O)NCCCN2CCN(c3cccc(Cl)c3)CC2)c1C`, the Potency result is “inactive”.
Take `Cc1cccc(Nc2cc(C)nc(-n3nc(C)cc3C)n2)c1`: the Potency is 6.11 µM (active).
For the compound `CCOCCCNC(=O)c1c(NC(=O)c2nc(SC)ncc2Cl)sc2c1CCCC2`, the Potency result was “inactive”.
The result for `Cc1nnc(SCC(=O)NCc2ccccc2Cl)c2nn(-c3ccccc3)c(C)c12` reads “inactive”.
With `COc1ccccc1Nc1c2c(nc3ccc(NC(=O)/C=C/c4cc(OC)c(OC)c(OC)c4)cc13)CCCC2`, the Potency is 4.32 µM (active).
Consider `O=C(c1ccc(C(F)(F)F)cc1)N1CCC(c2nc(-c3ccc(S(=O)(=O)N4CCCC4)cc3)no2)CC1`, for which the Potency result is “inactive”.
In the case of `CC(C)(C)c1ccc(C(=O)NCC(c2ccco2)S(=O)(=O)c2ccc(F)cc2)cc1` (stereo not given), the Potency entry was “inactive”.
The result for `CCCn1c2ccccc2c2cnn(CC(=O)NCC3CCN(Cc4ccc(C)cc4)CC3)c(=O)c21` reads “inactive”.
For the compound `Cc1ccc(CCNC(=O)C2CCN(c3nnc(-n4cccc4CNc4ccc(C)cc4)s3)CC2)cc1`, the Potency entry was “inactive”.
Under `Cc1ccc(NC(=O)c2nc(S(=O)(=O)Cc3cccc(C)c3)ncc2Cl)cc1` stands “inactive”; under `CCOC(=O)c1c(C)[nH]c(CCC(=O)NCCCN2CCN(c3cc(C)ccc3C)CC2)c1C`, “inactive”.
